Experimental findings from PubChem BioAssay (EPA / NIEHS) are described below.

SMILES strings stand for the structures. Activity calls are given as the source filed them. Rule for the calls: active = hit-call score of the fitted dose curve at least 0.9, where 1 is the maximum; inactive = score below 0.9.

Experiment [1] is described as follows: APR_HepG2_CellCycleArrest_24hr: Apredica 24-hour HepG2 Assay for Cell Cycle Arrest (AID 2282905).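 Note: cell cycle arrest scored as ratio of 2N to 4N nuclear DNA content.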 The following applies: imaging, actives raise or lower the signal. A digest of the protocol: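 Readout: Hoechst 33342 nuclear DNA content by high-content fluorescent imaging, six images/well, 20x. Human HepG2 liver cells, 24 hr compound exposure, 0.39–200 uM, final DMSO 0.5% v/v. Gain or loss fitted relative to DMSO baseline.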

A short description of experiment [2]: APR_HepG2_NuclearSize_24hr: Apredica 24-hour HepG2 Assay for Nuclear Size (AID 2282907). The following applies: high-content imaging, actives raise or lower the signal. A digest of the protocol: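 Read-out: nuclear diameter from Hoechst 33342 (2 ug/mL) imaging of fixed HepG2 cells, 20x, six fields/well. Compounds ran at 0.39–200 uM for 24 hr, 0.5% DMSO final. Gain or loss was fitted bidirectionally relative to the DMSO baseline.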

The nature of experiment [3]: APR_HepG2_CellLoss_24hr: Apredica 24-hour HepG2 Assay for Cell Loss (AID 2282908).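 For AC50: fit in both directions so a hit may be cell loss or gain.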 The note with it: high-content imaging. Put shortly:
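Read-out: Hoechst 33342-stained nuclei counted by automated fluorescence imaging after formaldehyde fixation and Triton permeabilization. Ten concentrations, 0.39 to 200 uM, duplicate wells, 0.5% DMSO final. Gain or loss of signal fitted relative to DMSO baseline.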

Experiment [4] in a line: APR_HepG2_MicrotubuleCSK_24hr: Apredica 24-hour HepG2 Assay for Microtubule CSK Stabilty (AID 2282909). The following applies: HepG2 microtubule cytoskeleton imaging, actives raise or lower the signal. A digest of the protocol:
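Read-out: alpha-tubulin immunofluorescence intensity by automated high-content imaging of fixed HepG2 cells after 24 h compound treatment. Ten concentrations, 0.39 to 200 uM, in duplicate; DMSO 0.5% v/v. Taxol positive control; DMSO-normalized bidirectional curve fitting.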

Experiment [5] can be described thus: APR_HepG2_MitoticArrest_24hr: Apredica 24-hour HepG2 Assay for Mitotic Arrest (AID 2282910). The following applies: high-content imaging, actives raise or lower the signal. Put shortly: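 HepG2, 24 hr dosing, 0.39–200 uM, 0.5% DMSO final. Formaldehyde-fixed, Triton-permeabilised, anti-phospho-histone H3 plus Hoechst. ArrayScan imaging at 20x; bidirectional fit vs DMSO baseline.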

Experiment [6] is described as follows: APR_HepG2_MitoMembPot_24hr: Apredica 24-hour HepG2 Assay for Mitochondrial Membrane Potential (AID 2282911). The following applies: imaging, actives raise or lower the signal. Put shortly: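 Mitochondrial dye uptake (MitoTracker Red CMXRos, 250 nM, 30 min pre-fixation) in HepG2 after 24 hr compound exposure, 0.39–200 uM; ArrayScan images at 20x, activity fitted in both directions relative to DMSO.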

The nature of experiment [7]: APR_HepG2_MitoMass_24hr: Apredica 24-hour HepG2 Assay for Mitochondrial Mass (AID 2282912). The note with it: high-content imaging, actives raise or lower the signal. Put shortly:
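HepG2, 24 hr dosing, 10 concentrations 0.39–200 uM in duplicate, DMSO 0.5% final. MitoTracker Red CMXRos 250 nM, 30 min pre-fix; 3.7% formaldehyde fix. Imaging-based fluorescence intensity; gain/loss fit vs DMSO baseline.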

Experiment [8] can be described thus: APR_HepG2_p53Act_24hr: Apredica 24-hour HepG2 Assay for p53 Activation (AID 2282913).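 Note: p53 protein immunofluorescence averaged per cell in HepG2 with Hoechst nuclei.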 The note with it: high-content imaging, actives raise or lower the signal. Put shortly: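 Following 24 hr dosing of HepG2 at 0.39–200 uM, the cells undergo formaldehyde fixation, Triton permeabilization and multiplexed antibody labeling that includes p53 (Cy5). Signal from the imaging is referenced to DMSO solvent controls.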

Experiment [9] is described as follows: APR_HepG2_CellCycleArrest_72hr: Apredica 72-hour HepG2 Assay for Cell Cycle Arrest (AID 2282914). The following applies: high-content imaging, actives raise or lower the signal. A digest of the protocol:
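Using multiplexed high-content imaging, HepG2 nuclei stained with Hoechst 33342 (2 ug/mL) were analysed for DNA content after fixation and permeabilization. Treatment lasted 72 hr across 0.39–200 uM in duplicate with final DMSO 0.5% v/v; DMSO served as negative control.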

A short description of experiment [10]: APR_HepG2_CellLoss_72hr: Apredica 72-hour HepG2 Assay for Cell Loss (AID 2282915). The note with it: high-content imaging. A digest of the protocol: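 HepG2 cells exposed 72 h to compound at 0.39–200 uM (10 concentrations, duplicate) in 0.5% DMSO. Fixed with 3.7% formaldehyde and Hoechst 33342-stained. Imaged at 20x; nuclear count gives cell number, fitted bidirectionally versus DMSO.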

Experiment [11] in a line: APR_HepG2_P-H2AX_72hr: Apredica 72-hour HepG2 Assay for H2AX Phosphorylation (AID 2282916).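 Note: phospho-histone H2A.x immunostain intensity per cell marking DNA damage.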 The note with it: imaging, actives raise or lower the signal. Put shortly: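 Readout: phospho-H2A.x immunofluorescence (FITC secondary) plus Hoechst nuclear stain, high-content imaging at 20x, six fields/well. HepG2, 72 hr compound exposure, 0.39–200 uM, final DMSO 0.5% v/v. Gain or loss fitted relative to DMSO baseline.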

Experiment [12] can be described thus: APR_HepG2_MitoticArrest_72hr: Apredica 72-hour HepG2 Assay for Mitotic Arrest (AID 2282918). The following applies: high-content imaging, actives raise or lower the signal. A digest of the protocol:
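Using high-content imaging of fixed HepG2 cells, phospho-histone H3 signal was measured following a 72 hr incubation with ten-point compound dilutions up to 200 uM. DMSO served as the negative control and baseline for bidirectional curve fitting.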

The nature of experiment [13]: APR_HepG2_MicrotubuleCSK_72hr: Apredica 72-hour HepG2 Assay for Microtubule CSK Stabilty (AID 2282919). The note with it: HepG2 microtubule cytoskeleton, high-content imaging, actives raise or lower the signal. A digest of the protocol:
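HepG2, 72 hr cmpd exposure, 0.39–200 uM (10 pts, duplicate), 0.5% DMSO. 3.7% formaldehyde fix, 0.5% Triton perm, anti-alpha-tubulin/Cy5 plus Hoechst. HCS fluorescence intensity; bidirectional fit vs DMSO baseline; taxol as positive control.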

Experiment [14] is described as follows: APR_HepG2_P-H2AX_24hr: Apredica 24-hour HepG2 Assay for H2AX Phosphorylation (AID 2282920). The following applies: high-content imaging, actives raise or lower the signal. A digest of the protocol: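 Human HepG2 liver cells, treated 24 hr with test chemicals (0.39–200 uM, final DMSO 0.5% v/v), are fixed and co-stained for phospho-H2A.x and c-Jun with Hoechst. Imaged intensity is fitted in both directions against DMSO controls.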

Experiment [15] in a line: APR_HepG2_StressKinase_72hr: Apredica 72-hour HepG2 Assay for Stress Kinase (AID 2282921). The note with it: HepG2 stress kinase (phospho-c-Jun) imaging, actives raise or lower the signal. Put shortly:
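Phospho-c-Jun immunofluorescence measured by high-content imaging at 20x, six fields per well; bidirectional curve fitting against DMSO as baseline. Dosing: 0.39–200 uM, 72 h, 0.5% DMSO final.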

Experiment [16] in a line: APR_HepG2_StressKinase_24hr: Apredica 24-hour HepG2 Assay for Stress Kinase (AID 2282922). The following applies: HepG2 stress kinase (phospho-c-Jun) imaging, actives raise or lower the signal. A digest of the protocol:
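Read-out: phospho-c-Jun immunofluorescence (Cy3 secondary) quantified by high-content imaging at 20x, nuclei defined by Hoechst 33342. Human HepG2 liver cells dosed 24 hr, 0.39–200 uM, DMSO 0.5% v/v; gain or loss of signal fitted relative to DMSO.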

Experiment [17] in a line: APR_HepG2_p53Act_72hr: Apredica 72-hour HepG2 Assay for p53 Activation (AID 2282923).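 Note: average cellular p53 protein immunofluorescence intensity in HepG2 cells.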 The following applies: high-content imaging, actives raise or lower the signal. Put shortly:
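Readout: p53 immunofluorescence quantified by automated high-content imaging at 20x, six fields per well, nuclei located via Hoechst. Dosing ran 72 hr over ten concentrations from 0.39 to 200 uM; bidirectional curve fitting against DMSO baseline.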

A short description of experiment [18]: APR_HepG2_MitoMass_72hr: Apredica 72-hour HepG2 Assay for Mitochondrial Mass (AID 2282924).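 Note: MitoTracker Red CMXRos stain intensity per cell imaged as mitochondrial mass.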 The following applies: high-content imaging, actives raise or lower the signal. Put shortly: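 Read-out: MitoTracker Red fluorescence intensity from automated imaging (20x, six fields per well) in human HepG2 liver cells. Dosing ran 72 hr, 0.39–200 uM, 0.5% DMSO; bidirectional curve fitting versus DMSO baseline.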

Experiment [19] is described as follows: APR_HepG2_NuclearSize_72hr: Apredica 72-hour HepG2 Assay for Nuclear Size (AID 2282925). The following applies: high-content imaging, actives raise or lower the signal. Put shortly:
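Read-out: nuclear diameter from Hoechst 33342 images (ArrayScan, 20x, six fields/well), via cell-cycle image analysis. HepG2 were dosed 0.39–200 uM for 72 hr in 0.5% DMSO. Bidirectional fit relative to DMSO.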

Experiment [20] can be described thus: APR_HepG2_MitoMembPot_72hr: Apredica 72-hour HepG2 Assay for Mitochondrial Membrane Potential (AID 2282917). The note with it: imaging, actives raise or lower the signal. A digest of the protocol: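 HepG2 cells dosed 72 hr with compound at 0.39–200 uM in duplicate, 0.5% v/v DMSO final. Mitochondria stained with 250 nM MitoTracker Red CMXRos for 30 min before formaldehyde fixation, imaged by high-content fluorescence; bidirectional fit versus DMSO.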

For the compound `CCCCCCCCCC(=O)O`, the result in experiment [1], in experiment [2], in experiment [3], in experiment [4], in [5] and in [6] was inactive. The compound was classed as inactive in [7], in experiment [8], in [9], in [10], in experiment [11] and in [12]. Also, the result in experiment [13], in experiment [14], in [15], in experiment [16], in [17] and in experiment [18] was inactive. The outcome in [19] was inactive.

A word on the AC50: it is the midpoint of the concentration-response curve, whichever way the signal moves. Turning to `O=c1c(-c2ccc(O)cc2)coc2cc(O)cc(O)c12`, the AC50 in [1] was 43.1 µM (active); in experiment [3] it was 32.6 µM (active); in experiment [6] it was 78.9 µM (active); in [8] it was 70.7 µM (active); in experiment [9], 47.4 µM (active); in [10] it was 42.9 µM (active). For the same compound, the half-maximal activity concentration (AC50) in [17] is 72.9 µM (active). Moreover, the result in [2], in experiment [4], in experiment [5], in experiment [7], in [11] and in experiment [12] was inactive. In addition, the outcome in [13], in experiment [14], in experiment [15], in [16], in experiment [18] and in experiment [19] was inactive.

Turning to `Cc1occc1C(=O)Nc1ccc(C(=O)N2CCC(F)(F)/C(=C\C(=O)N3CCC(N4CCCCC4)CC3)c3ccccc32)cc1`, the AC50 in experiment [1] is 34.9 µM (active); in [3], 16.2 µM (active); in experiment [12], 20.7 µM (active); in experiment [17], 29 µM (active). The compound was classed as inactive in experiment [2], in experiment [4], in experiment [5], in experiment [6], in experiment [7] and in experiment [8]. Moreover, the compound was classed as inactive in experiment [9], in experiment [11], in [20], in experiment [13], in experiment [14] and in experiment [15]. Further, the result in experiment [16], in experiment [18] and in [19] was inactive.

Turning to `O=C(O)c1ccccc1-n1cc(C(=O)O)c(=O)c2cc(Nc3c(F)cc(F)cc3Cl)c(Cl)cc21`, the call in [1], in [2], in experiment [3], in [4], in [5] and in experiment [6] was inactive. Also, the result in experiment [7], in experiment [8], in [9], in [11], in experiment [20] and in experiment [12] was inactive. Besides, the outcome in experiment [13], in experiment [14], in experiment [15], in experiment [16], in experiment [17] and in [18] was inactive. In addition, the call in [19] was inactive.

`O=C(O)c1ccccc1C(=O)OCc1ccccc1`: the result in [1], in experiment [2], in experiment [3], in [4], in experiment [5] and in [6] was inactive. Also, the outcome in [7], in [8], in experiment [9], in experiment [11], in experiment [12] and in [13] was inactive. Moreover, the outcome in experiment [14], in experiment [15], in experiment [16], in [17], in experiment [18] and in experiment [19] was inactive.

In the case of `C[C@]12CC[C@@H]3c4ccc(O)cc4CC[C@H]3[C@@H]1CCC2=O`, the compound was classed as inactive in [1], in experiment [2], in experiment [3], in [4], in experiment [5] and in [6]. Moreover, the compound was classed as inactive in experiment [7], in experiment [9], in experiment [11], in [12], in experiment [13] and in experiment [14]. The compound was classed as inactive in [15], in [16], in experiment [18] and in experiment [19].
